Data as given in PubChem BioAssay (NCI).
The panel holds about 79,000 compounds, 15% with a hit somewhere; the sample as a whole holds those more often. Activity calls are given as the source filed them. Rule as the data show it: active = growth inhibition above about 70%; inactive = the rest.

Assays:
[1] = NCI Yeast Anticancer Drug Screen. Data for the rad50 strain (AID 155);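 also: 0% = growth of vehicle-only cultures of the same strain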; details: S. cerevisiae rad50 strain growth inhibition, active compounds read high
Outline: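 Relative growth inhibition (compound vs vehicle) was measured in yeast with a defined repair-gene alteration.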

[2] = NCI Yeast Anticancer Drug Screen. Data for the mec2-1 strain (AID 157); details: S. cerevisiae mec2-1 strain, active compounds read high
Outline: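 Each compound was tested on mec2-1 yeast, a strain altered in DNA damage repair or cell cycle control. Growth inhibition is reported relative to vehicle.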

[3] = NCI Yeast Anticancer Drug Screen. Data for the sgs1 mgt1 strain (AID 161);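 also: 0% = growth of cultures given vehicle only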; details: S. cerevisiae sgs1 mgt1 strain, active compounds read high
Outline: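 Test agents were incubated with a DNA-repair-mutant yeast strain. Growth was then read and compared against vehicle-treated controls.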

[4] = NCI Yeast Anticancer Drug Screen. Data for the cln2 rad14 strain (AID 165);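 also: 0% = growth equal to vehicle treated cultures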; details: S. cerevisiae cln2 rad14 strain, active compounds read high
Outline: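 Test compounds were added to cln2 rad14 yeast cultures; inhibition of growth was then determined by comparison with vehicle treatment.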

[5] = NCI Yeast Anticancer Drug Screen. Data for the bub3 strain (AID 167); details: S. cerevisiae bub3 mutant strain, active compounds read high
Outline: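 Screening used yeast with an engineered genetic alteration affecting cell cycle control. Compound-exposed cultures were compared with vehicle cultures, and reduced growth was taken as inhibition.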

[6] = NCI Yeast Anticancer Drug Screen. Data for the mlh1 rad18 strain (AID 175); details: S. cerevisiae mlh1 rad18 strain growth inhibition, active compounds read high
Outline: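 Inhibition values reflect reduced growth of mutant yeast versus vehicle-treated controls following compound exposure; the mutations affect DNA damage repair.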

[7] = at 5.0 µM (retest, dose inferred, filed as 0.5)
[8] = at 50.0 µM (retest, dose inferred, filed as 5.0)

Measured: growth inhibition

CC(NNC(=S)N(C)C1CCCCC1)c1cc2ccccc2cn1 (stereo not given)
inactive: [1]; [7] 48% | [2]; [7] 55% | [6]; [7] 51%
active: [1]; [8] 92% | [1]; at 50.0 µM 86.8% | [2]; [8] 94% | [2]; at 50.0 µM 75.3% | [3]; [7] 97% | [3]; [8] 94% | [3]; at 50.0 µM 85.5% | [4]; [7] 94% | [4]; [8] 92% | [4]; at 50.0 µM 79.8% | [5]; [7] 94% | [5]; [8] 95% | [5]; at 50.0 µM 84% | [6]; [8] 93% | [6]; at 50.0 µM 83%

CCCN(CCC)CC(O)c1cc(-c2ccccc2)nc2c(Cl)cc(Cl)cc12 (stereo not given)
inactive: [1]; [7] 3% | [2]; [7] -2% | [3]; [7] 2% | [4]; [7] -5% | [5]; [7] -1% | [6]; [7] -2%
active: [1]; [8] 90% | [1]; at 50.0 µM 98.3% | [2]; [8] 100% | [2]; at 50.0 µM 98.2% | [3]; [8] 81% | [3]; at 50.0 µM 98% | [4]; [8] 99% | [4]; at 50.0 µM 97.8% | [5]; [8] 99% | [5]; at 50.0 µM 98.2% | [6]; [8] 94% | [6]; at 50.0 µM 92.2%

CN(C)c1ccc(C2ON=C(c3ccccc3)N2C23CC4CC(CC(C4)C2)C3)cc1 (stereo not given)
inactive: [1]; [7] 0% | [1]; [8] 36% | [1]; at 50.0 µM -11.6% | [2]; [7] -11% | [2]; [8] 3% | [2]; at 50.0 µM -3.05% | [3]; [7] -5% | [3]; [8] 33% | [3]; at 50.0 µM -7.15% | [4]; [7] 8% | [4]; [8] 2% | [4]; at 50.0 µM 55.3% | [5]; [7] 14% | [5]; [8] 13% | [5]; at 50.0 µM -11.1% | [6]; [7] 4% | [6]; [8] 5% | [6]; at 50.0 µM -24%

O=C(O)C(c1ccc(Cl)cc1)c1ccc(Cl)cc1
active: [1]; [8] 98% | [1]; at 50.0 µM 95.3% | [2]; [8] 98% | [2]; at 50.0 µM 95.5% | [3]; [8] 99% | [3]; at 50.0 µM 91.9% | [4]; [8] 97% | [4]; at 50.0 µM 92.5% | [5]; [8] 99% | [5]; at 50.0 µM 97.4% | [6]; [8] 96% | [6]; at 50.0 µM 95.8%
inactive: [1]; [7] 10% | [2]; [7] 9% | [3]; [7] 7% | [4]; [7] 6% | [5]; [7] 9% | [6]; [7] 13%

CC(=O)O[C@]1(C(C)=O)CC[C@H]2[C@@H]3C[C@H](C)C4=CC(=O)NCC[C@]4(C)[C@H]3CC[C@@]21C
inactive: [1]; [7] 0% | [2]; [7] 20% | [3]; [7] -20% | [4]; [7] 6% | [5]; [7] 14% | [6]; [7] 6%
active: [1]; [8] 87% | [1]; at 50.0 µM 93.2% | [2]; [8] 91% | [2]; at 50.0 µM 94.6% | [3]; [8] 90% | [3]; at 50.0 µM 88% | [4]; [8] 81% | [4]; at 50.0 µM 90.1% | [5]; [8] 92% | [5]; at 50.0 µM 92% | [6]; [8] 90% | [6]; at 50.0 µM 94.5%
